# NIH3T3 tox: Cytotoxic Profiling in NIH 3T3 Cell Line of Diverse Libraries Using Quantitative High-Throughput Screening | NIH 3T3 viability, CellTiter-Glo ATP luminescence, 48-72 h | AID 1345082, 2018 | 94,000 tested, 4.3% active | Potency, µM (titrated, usually from 96.7 µM), for inactives: top-dose activity change, negative = cytotoxicity, most hits filed as inhibitors; also: nearly all actives have a fitted effect of over 55% in size
#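 Luminescent ATP readout (CellTiter-Glo, 10 min RT) after 48 or 72 hr compound exposure of NIH 3T3 cells seeded at 400 cells/well in 1536-well format; quantitative HTS.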
# NPR1 antag: Natriuretic polypeptide receptor (hNpr1) antagonism - Primary qHTS | 76,000 tested, 1.6% active | Potency, µM (series often up to 46.3 µM), without a hit: at the top dose activity change, negative = inhibition, actives largely listed as inhibitors | HEK293 hNpr1 GloSensor cGMP, ANP-stimulated luminescence; calls by dose curve; also: nearly all actives have a fitted effect of over 60% in size
# Target sequence (P16066 whole entry, looked up): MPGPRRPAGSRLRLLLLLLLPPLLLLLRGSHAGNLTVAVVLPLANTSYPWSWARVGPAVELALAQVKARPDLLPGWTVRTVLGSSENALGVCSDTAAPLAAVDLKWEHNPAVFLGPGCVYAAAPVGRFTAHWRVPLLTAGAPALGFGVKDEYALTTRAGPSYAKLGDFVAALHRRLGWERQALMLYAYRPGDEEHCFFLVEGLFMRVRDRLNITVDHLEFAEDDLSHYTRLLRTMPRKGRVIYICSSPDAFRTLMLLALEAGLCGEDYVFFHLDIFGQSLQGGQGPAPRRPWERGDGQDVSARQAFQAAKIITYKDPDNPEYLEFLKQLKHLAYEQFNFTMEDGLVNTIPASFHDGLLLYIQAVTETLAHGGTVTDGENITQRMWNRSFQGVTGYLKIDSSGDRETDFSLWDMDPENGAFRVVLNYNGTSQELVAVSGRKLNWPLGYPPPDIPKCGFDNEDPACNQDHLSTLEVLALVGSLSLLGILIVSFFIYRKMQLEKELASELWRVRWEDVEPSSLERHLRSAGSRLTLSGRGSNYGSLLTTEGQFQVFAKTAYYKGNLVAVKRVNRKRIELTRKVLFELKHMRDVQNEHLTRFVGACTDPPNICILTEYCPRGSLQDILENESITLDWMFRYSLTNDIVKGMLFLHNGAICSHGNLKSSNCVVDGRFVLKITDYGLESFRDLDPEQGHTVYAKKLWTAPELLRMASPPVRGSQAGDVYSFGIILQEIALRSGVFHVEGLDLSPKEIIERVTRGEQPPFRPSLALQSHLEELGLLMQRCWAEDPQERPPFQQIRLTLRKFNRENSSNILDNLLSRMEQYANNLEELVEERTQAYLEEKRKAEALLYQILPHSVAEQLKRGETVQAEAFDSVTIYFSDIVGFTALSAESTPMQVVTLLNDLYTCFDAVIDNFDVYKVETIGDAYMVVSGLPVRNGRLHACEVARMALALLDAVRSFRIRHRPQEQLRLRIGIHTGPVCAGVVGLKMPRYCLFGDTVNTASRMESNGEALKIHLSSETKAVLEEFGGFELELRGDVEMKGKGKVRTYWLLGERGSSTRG
#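 HEK293 cells stably expressing human Npr1 and cGMP GloSensor pGS-40F, loaded 2 h with 2% GloSensor reagent, given compound 30 min at room temperature. Luminescence read before and 20 min after 0.1 nM hNppA.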
# Luciferase inh: Firefly luciferase inhibition profiling of diverse chemical library using quantitative high-throughput screening; Luciferin 4-monooxygenase (Photinus pyralis), P08659; purified P. pyralis luciferase, luminescence, biochemical; Potency, µM (highest dose often 115 µM), most hits filed as inhibitors; 76,000 tested, 2.5% active; AID 1347043, 2019; also: nearly all actives have a fitted effect of over 65% in size
#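 FLuc 10nM, D-luciferin 10uM, ATP 10uM, Mg acetate 10mM, Tris acetate pH 7.5, Tween/BSA; cpd qHTS; enzyme added last; CCD luminescence.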
# GPT2 inhibitor: Primary qHTS assay for inhibitors of Glutamate pyruvate transaminase 2 (GPT2); Alanine aminotransferase 2 (Homo sapiens), Q8TD30; Recombinant GPT2, coupled pyruvate oxidase/HRP Amplex Red fluorescence; Potency, µM (series often up to 57.7 µM), inactives show at the highest dose activity change, negative = inhibition, most hits filed as inhibitors; 100,000 tested, 0.25% active; AID 1671188, 2021; also: nearly all actives have a fitted effect of over 60% in size
#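 Fluorescence read-out: pyruvate from GPT2 turnover coupled to pyruvate oxidase, HRP and Amplex Red (0.2mM ThPP, 0.2U/mL PO and HRP, 50uM Amplex final). Substrates 250uM a-KG, 2mM L-alanine; enzyme 10ng/uL; 30 min RT.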
# HEK cytotox: Cytotoxic Profiling in HEK 293 Cell Line of Diverse Libraries Using Quantitative High-Throughput Screening; 94,000 tested, 6.6% active; AID 1345083, 2018; HEK 293 viability, ATP luminescence (CellTiter-Glo), 48-72 h; Potency, µM (top dose mostly 115 µM), for inactives: at the highest dose activity change, negative = cytotoxicity, usual class: inhibitors; also: nearly all actives have a fitted effect of over 60% in size
#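 CellTiter-Glo luminescence (cellular ATP) was read after 48 or 72 hr of compound exposure at 37 degree Celsius. Cells were HEK 293 plated at 250 cells/well.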
# * hit, by the source's call; i = inactive; ? = inconclusive; . = no result given; ! = not confirmed by another sample; [ ] = dose if it differs, or a comment. Rows were chosen to be rich in hits. Some 10% of all compounds tested hit in one or more screens of this group. Unless noted, calls follow the shape of the dose curve; as a rule, active = well fitted curve in the direction sought with a large enough effect; inconclusive = small, poorly fitted or top-dose-only effect, or another doubt; inactive = no such curve, though single readings can be large; an effect the other way counts as inactive or inconclusive. % is scaled to controls: 0 for no effect and ±100 for the full control effect; potency is read from the fitted curve at half-maximal effect.
SMILES,NIH3T3 tox,NPR1 antag,Luciferase inh,GPT2 inhibitor,HEK cytotox
CCOC(=O)c1cccc(NC(=O)c2cnc(-c3ccc(C)cc3)nc2-c2ccncc2)c1,-16%,-15%,i,-17%,?
CN1CCN(C(=O)c2cc3c(s2)CCN(C(=O)c2ccc(Cl)cc2)C3)CC1,?,0%,i,-8%,?
O=C(NCc1ccccc1)NC[C@H]1Cn2c(-c3ccc(Cl)cc3)cnc2CO1,?,-10%[70.6 µM],i,i,-20%[172 µM]
COc1cccc(C(=O)N2CCCC3(C2)NC(=O)N(Cc2ccc(C)cc2)C3=O)c1OC (centres undefined),-8%,-18%,i,i,?
O=C(c1ccccc1Cl)N1CCN(c2ccc3nnc(-c4ccccc4)n3n2)CC1,?,.,.,.,-21%
CNC(=O)c1cccc(-c2cnc3[nH]cc(CC(=O)NCC(C)C)c3c2)c1,35µM*,1%[70.6 µM],i,-6%[88.5 µM],?
CCOc1ccc(NC(=O)N2CCc3nc(-c4ccccc4)[nH]c3C2)cc1,?,.,.,-8%,?
COc1ccc(-c2cc3c(=O)n(CCNC(=O)c4ccoc4)ccn3n2)cc1,-20%,-12%,?,i,22µM*
CN(C)c1ncc2c(n1)C(C)(C(=O)NCc1cccc(Cl)c1)CCC2 (centres undefined),?,-22%[70.6 µM],i,4%[88.5 µM],100µM*
Cc1noc(C)c1-c1cc2c(cc(C)n2CCN(C)C)c(Nc2ccn(C)n2)n1,?,-2%[70.6 µM],i,-6%[88.5 µM],89µM*
CCn1cc(S(=O)(=O)N2CC(c3nc(CCOc4cccc(C)c4)no3)C2)cn1,?,.,.,-8%,?
COc1ccc(CNC(=O)[C@@H]2CCC[C@@H](NC(=O)c3ccccc3)CN(C)C(=O)C2)cc1,-5%,-4%,i,0%,-1%
COc1ccccc1CN1CCN(C(=O)c2ccc3c(c2)C(O)CCCCCN3C)CC1 (centres undefined),?,-22%,i,i,50µM*
CNC(=O)c1nc2cccnc2n(CCc2ccccc2)c1=O,-10%[138 µM],.,.,i,?
COc1ccc(NC(=O)c2cc3sc(C)c(CN4CCCCC4)c3[nH]2)cc1OC,40µM*,-5%,i,?,?
O=C(c1ccsc1)N1CCC(Oc2cccc(F)c2)C1 (centres undefined),-16%,0%,i,i,?
FC(F)(F)c1ccc2c(c1)nc1n2[C@@H](CNCc2c[nH]c3ccccc23)COC1,?,-17%[70.6 µM],i,-17%[88.5 µM],89µM*
COc1ccc(-c2nc(-c3c(C)noc3C)cc3c2cc(C)n3CCN(C)C)cn1,?,-10%[70.6 µM],i,-14%[88.5 µM],79µM*
O=C1NCc2ccccc2CC12CCCN(Cc1cccc(Cl)c1)C2 (centres undefined),?,.,.,0%,?
O=C(c1nc(-c2ccc(Cl)cc2Cl)c2ccccn12)N1CCCC1,?,.,.,-8%,?
CC1(C)[C@H]2CC[C@@H](CNC(=O)N3CCCC3)[C@@H]1C2,?,-7%[70.6 µM],i,i,63µM*
O=C(Cc1ccc(F)cc1)Nc1cc(-c2cccnc2)nn1-c1ccccc1,?,.,.,i,?
Cc1cc(C(=O)NC[C@@H]2CC[C@H]3C[C@@H]2C3(C)C)ccc1Cl,35µM*,?,i,3%[88.5 µM],?
C[S+](=O)([O-])N1CCN(Cc2ccccc2-c2cccnc2)CC1,-32%[138 µM],.,.,-17%[88.5 µM],?
Clc1cccc(-c2cnc([C@@H]3COCCN3Cc3ncc[nH]3)[nH]2)c1,-1%[138 µM],1%[70.6 µM],i,-9%[88.5 µM],-10%[172 µM]
SMILES,NIH3T3 tox,NPR1 antag,Luciferase inh,GPT2 inhibitor,HEK cytotox
COc1ccc(-n2nc(C3CCN(Cc4ccc(F)cc4)CC3)[nH]c2=O)cc1,?,-22%,i,i,18µM*!
Cc1ccc2c(n1)OC(Cn1cccc1)CN(CCC1=CCCCC1)C2=O (centres undefined),?,.,.,.,89µM*
CC(=O)N1CCN(C(=O)c2cccs2)[C@H](C(=O)N[C@@H](CC2CCCCC2)C(N)=O)C1,-13%[138 µM],4%[70.6 µM],i,-9%[88.5 µM],-2%[172 µM]
CC1(C(=O)NCCN2CCCCC2)CCCCC(=O)N1 (centres undefined),-1%,1%,?,i,0%
CCOc1ccccc1CN1CCCCC12Cc1ccccc1CNC2=O (centres undefined),5%,.,.,-11%,4%
CCc1[nH]c2ccc(CNC(=O)C3CC(=O)Nc4ccccc43)cc2c1C (centres undefined),?,0%,18µM*,2%,?
COc1ccc(CN2CCC3(C2)C(=O)N(Cc2ccccc2)c2ccccc23)cc1 (centres undefined),35µM*,?,i,i,40µM*
O=C(COc1ccc(Cl)cc1Cl)N1CCCCC1c1ccccn1 (centres undefined),?,?,?,-8%,45µM*
COc1cccc(-c2cc(C(=O)NCc3cccc(C(F)(F)F)c3)c3cnn(C)c3n2)c1,?,.,.,.,25µM*
COCCNC(=O)c1cc(-c2ccc(OC)cc2)nc2c1c(C1CCCN1)nn2C (centres undefined),?,.,.,i,-25%
CCn1cc(-c2ccccc2)cc1C(=O)O,i,-3%,i,4%,6%
O=C(NCC1Cn2cccc2C(=O)N1Cc1ccccc1)c1ccc2ncccc2c1 (centres undefined),-14%,-11%,i,i,?
COc1ccc(NC(=O)C2(C)CCCc3cnc(Nc4cccnc4)nc32)cc1 (centres undefined),35µM*,3%[70.6 µM],i,-9%[88.5 µM],-20%[172 µM]
COC(=O)[C@@H]1Cc2c([nH]c3ccccc23)[C@H]2C[C@@H](N3CCOCC3)C[C@@H](c3ccc(OC(F)(F)F)cc3)N21,45µM*,2%,i,-29%,?
COc1ccc(Nc2ccnc(N3CCN(C(=O)c4ccc(Cl)cc4)CC3)n2)cc1,4%,.,.,i,18µM*
Cc1ccc(CN2CC(O)CN(C(=O)OCc3ccccc3)CC2=O)cc1 (centres undefined),-26%,.,.,.,?
CC(C)(C)c1cnc([C@@H]2COCCN2Cc2ccc(Cl)cc2)[nH]1,?,-18%[70.6 µM],i,-8%[88.5 µM],?
COc1ccc(Cn2c(=O)c(C(=O)NCCSC)nc3cccnc32)cc1,-23%,.,.,1%,-8%
Cc1ccccc1CC(=O)N1CCC2(CC1)N=C(c1cccc(Br)c1)NO2,?,?,i,i,89µM*
Cc1cccc(S(=O)(=O)N2CCc3c(C(=O)NCCCN4CCCCC4)cccc32)c1,?,1%,i,-14%,?
CC(C)c1nc2c(c(-c3ccc(Cl)cc3)n1)CCN(Cc1ccsc1)CC2,?,.,.,i,45µM*

# Source: PubChem BioAssay
